Sampled rows, rich in hits. Any-hit rate of the full collection: about 2.2%.
H9c2 protect – modulators protecting cardiomyocytes from myocardial damage | H9c2 cardiomyocytes, H2O2 injury protection, ATPLite, 2 h | protection from H2O2 cell death, % at 20 µM | 0.63% of 360,000 active;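 active means compounds giving at least 50% protection of heart cells from peroxide-induced death in the single-dose screen, raw or plate-pattern-corrected value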
PLCg1 inh – inhibitors of human phospholipase C gamma1; 0.84% of 370,000 active; P19174; purified PLC-gamma1, fluorogenic substrate, fluorescence; AID 720700; inhibition, % at 12.2 µM; in the data active means inhibition above about 9.5%
Target sequence (P19174 whole entry, looked up): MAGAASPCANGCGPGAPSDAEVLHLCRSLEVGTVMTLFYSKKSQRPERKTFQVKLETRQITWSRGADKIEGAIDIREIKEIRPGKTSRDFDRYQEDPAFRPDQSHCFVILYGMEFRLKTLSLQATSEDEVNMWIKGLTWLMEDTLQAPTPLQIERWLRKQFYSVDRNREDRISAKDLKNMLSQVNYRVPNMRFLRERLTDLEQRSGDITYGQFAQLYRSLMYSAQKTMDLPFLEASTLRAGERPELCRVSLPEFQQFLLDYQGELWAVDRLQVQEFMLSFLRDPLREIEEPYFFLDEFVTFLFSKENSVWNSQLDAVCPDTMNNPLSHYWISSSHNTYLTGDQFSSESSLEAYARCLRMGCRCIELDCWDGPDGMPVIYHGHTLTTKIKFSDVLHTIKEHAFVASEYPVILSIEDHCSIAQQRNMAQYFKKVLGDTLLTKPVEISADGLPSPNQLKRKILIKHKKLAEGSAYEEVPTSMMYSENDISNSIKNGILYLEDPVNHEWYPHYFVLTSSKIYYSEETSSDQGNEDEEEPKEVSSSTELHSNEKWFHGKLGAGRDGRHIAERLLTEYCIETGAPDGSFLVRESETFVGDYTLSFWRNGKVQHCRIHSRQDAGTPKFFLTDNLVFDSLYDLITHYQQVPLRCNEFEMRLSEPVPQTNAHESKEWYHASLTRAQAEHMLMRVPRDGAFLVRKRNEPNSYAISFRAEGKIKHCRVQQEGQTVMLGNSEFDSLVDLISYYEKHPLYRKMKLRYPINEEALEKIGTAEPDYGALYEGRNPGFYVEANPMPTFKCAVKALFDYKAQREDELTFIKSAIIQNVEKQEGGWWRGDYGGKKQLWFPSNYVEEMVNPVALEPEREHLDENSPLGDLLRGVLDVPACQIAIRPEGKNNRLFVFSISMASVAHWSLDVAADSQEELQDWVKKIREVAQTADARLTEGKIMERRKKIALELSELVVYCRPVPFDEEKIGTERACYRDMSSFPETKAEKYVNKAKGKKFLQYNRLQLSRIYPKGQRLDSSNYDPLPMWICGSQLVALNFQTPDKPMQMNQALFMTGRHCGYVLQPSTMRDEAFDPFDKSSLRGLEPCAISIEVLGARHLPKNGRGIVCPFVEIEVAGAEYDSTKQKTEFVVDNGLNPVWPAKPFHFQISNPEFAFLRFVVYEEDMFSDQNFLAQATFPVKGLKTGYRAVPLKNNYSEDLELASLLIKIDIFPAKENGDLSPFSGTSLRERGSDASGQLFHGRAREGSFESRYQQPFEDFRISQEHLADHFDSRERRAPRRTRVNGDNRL
PLCb3 inh – PLC-beta3 (human) inhibition, primary screen; Q01970; Purified PLC-beta3, fluorogenic substrate, fluorescence; inhibition, % at 12.2 µM; 0.18% of 370,000 active; AID 720704; in the data active means inhibition above about 11%
FAS-TE inh – inhibitors of human fatty acid synthase thioesterase domain; recombinant FAS-TE, OMFH fluorogenic substrate, fluorescence endpoint; inhibition, % at 15 µM; 0.67% of 360,000 active; AID 602261;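 active means compounds whose normalised, plate-corrected inhibition of enzyme fluorescence in the single-dose primary screen is 50% or more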
FAS-TE inh conf – confirmation of human fatty acid synthase thioesterase inhibitors; shares compounds with FAS-TE inh; recombinant FAS-TE, OMFH fluorogenic substrate, fluorescence; inhibition, % at 15 µM; 45% of 2,300 active; AID 624325;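 active means compounds inhibiting the enzyme by at least 50% at 15 µM in any one of the replicates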
Of the large screens only hits and unclear results are named; the others gave an inactive call (follow-up assays come after a bar, where shown).

Cc1cc(N=Nc2ccccc2C)ccc1N	PLCg1 inh 9.6
Brc1csc(N2CCNCC2)n1	none (no result: H9c2 protect, FAS-TE inh)
COc1ccc(CCNC(=O)c2c(N)n(CCN3CCOCC3)c3nc4ccccc4nc23)cc1OC	H9c2 protect 57
CN=C1CN=C(c2ccc[nH]2)c2cc(Cl)ccc2N1	none (no result: H9c2 protect, FAS-TE inh)
O=c1[nH]c2cc(Cl)ccc2n1C1CCN(Cc2ccc(-c3nc4ccc(F)cc4nc3-c3ccccc3)cc2)CC1	none (no result: H9c2 protect, FAS-TE inh)
C=C1C(C)C2C(Cc3ccccc3)NC(=O)C23OC(=O)/C=C/C(O)CCCC(C)C/C=C/C3C1O (centres undefined)	H9c2 protect 57
COc1ccc(C(c2nnnn2-c2ccc(OC)cc2)N2CCC3(CC2)C(=O)NCN3c2ccccc2)cc1 (centres undefined)	FAS-TE inh 52 | FAS-TE inh conf inactive
CC(C)N1CCOC(c2ccc(O)c(O)c2)C1 (centres undefined)	none
CC(C)NC1C2CCC(CC2)C1(O)c1ccc(Cl)c(Cl)c1 (centres undefined)	none
O=[N+]([O-])c1cccc(O)c1	none
CCOC(=O)c1cccc(C2=C(CNC(=O)c3cccnc3)[C@H]3CC[C@@H](C2)N3Cc2ccccc2)c1	H9c2 protect 55
C=C(COC(C)=O)CC1CC(O)[C@]2(C)OC3CC4OC5C[C@]6(C)O[C@]7(C)CCC8OC9C[C@]%10(C)OC%11C(C)=CC(=O)OC%11CC%10OC9C[C@@H](C)C8OC7CC6O[C@]5(C)C/C=C\C4OC3CC2O1 (some centres undefined)	FAS-TE inh 87 (no result: PLCg1 inh, PLCb3 inh)
CCC(c1nnnn1Cc1ccccc1)N1CCC2(CC1)C(=O)NCN2c1ccccc1 (centres undefined)	none
O=C(CNC(=O)OCc1ccccc1)NC(Cc1ccccc1)P(=O)(Oc1ccccc1)Oc1ccccc1 (centres undefined)	none (no result: H9c2 protect, FAS-TE inh)
CC1=CC2OC3CC4OC(=O)C=CC=CC(=O)OCCC(C)C(O)C(=O)OCC2(CC1O)C4(C)C31CO1 (centres undefined)	H9c2 protect 54 (no result: PLCg1 inh, PLCb3 inh)
CC(=O)OC1C(=O)OCC23CCC4(C)OC4C2OC2CC(OC(=O)C=CC=CC(=O)OCCC1C)C3(C)C21CO1 (centres undefined)	H9c2 protect 56
S=C(NCCc1ccccc1)N1Cc2cc(Br)ccc2-n2nncc2C1	FAS-TE inh 62 | FAS-TE inh conf 25
COc1cccc(C(c2nnnn2Cc2ccccc2)N2CCC3(CC2)C(=O)NCN3c2ccccc2)c1OC (centres undefined)	none
CCOC(=O)[C@]12Cc3cc(C)ccc3[C@H]1N(C1CCCCC1)C(=O)c1cc(OC)ccc12	FAS-TE inh 85 (no result: H9c2 protect) | FAS-TE inh conf 40
CCOC(=O)[C@]12Cc3cc(C)ccc3[C@H]1N(Cc1ccccc1)C(=O)c1ccccc12	none
O=c1[nH]c2ccccc2n1CCCN1CCC(n2c(=O)[nH]c3cc(Cl)ccc32)CC1	H9c2 protect 63
CCCCn1nnnc1C(CCc1ccccc1)N1CCC(n2c(=O)[nH]c3ccccc32)CC1 (centres undefined)	none
CSc1nc(Cl)c(Br)c(N2CC2)n1	H9c2 protect 51
O=[N+]([O-])c1cc(S(=O)(=O)c2ccc(O)c([N+](=O)[O-])c2)ccc1O	PLCg1 inh 35
O=C1NCN(c2ccccc2)C12CCN(C(c1ccccc1OC(F)(F)F)c1nnnn1-c1ccc3c(c1)OCCO3)CC2 (centres undefined)	FAS-TE inh 82 | FAS-TE inh conf inactive
CCOC(=O)[C@]12Cc3cc(C)ccc3[C@H]1N(C(C)C)C(=O)c1ccccc12	FAS-TE inh 57 (no result: H9c2 protect) | FAS-TE inh conf inactive
O=c1c2ccccc2nc(CSc2ncnc3nc[nH]c23)n1-c1ccc(Cl)c(Cl)c1	H9c2 protect 68
CCOc1cc(CNCCc2c[nH]c3ccccc23)cc(Cl)c1OCC	PLCg1 inh 12, PLCb3 inh 12
O=C(O)c1cccc2c1NC(C(=O)O)C1CC(Sc3ccccc3[N+](=O)[O-])C(Cl)C21 (centres undefined)	PLCg1 inh 19
COC(=O)C1=C(c2ccc(OCc3ccccc3)c(F)c2)C[C@@H]2CC[C@H]1N2C	PLCg1 inh 13
COc1ccc(-n2nnnc2C(c2ccccc2)N2CCC3(CC2)C(=O)NCN3c2ccccc2)cc1 (centres undefined)	none
O=c1c2ccccc2nc(/C=C/c2ccc(O)cc2)n1-c1cccc(O)c1	none
CC(C)C[C@@H]1COc2cc(N3CCN(C)CC3)ccc2S(=O)(=O)N1	none (no result: H9c2 protect)
COc1cccc(-n2c(/C=C/c3ccc(O)c(O)c3)nc3ccccc3c2=O)c1	H9c2 protect 72
Cc1cccc(C)c1-n1nnnc1C(c1cccs1)N1CCC2(CC1)C(=O)NCN2c1ccccc1 (centres undefined)	none
COC(=O)C1=C(c2ccc(OCc3ccccc3)cc2)C[C@@H]2CC[C@H]1N2C	none
CCC(c1nnnn1Cc1ccccc1)N1CCC(n2c(=O)[nH]c3ccccc32)CC1 (centres undefined)	H9c2 protect 51
C=C(CO)CC1CC(O)[C@]2(C)OC3CC4OC5C[C@]6(C)O[C@]7(C)CCC8OC9C[C@]%10(C)OC%11C(C)=CC(=O)OC%11CC%10OC9C[C@@H](C)C8OC7CC6O[C@]5(C)C/C=C\C4OC3CC2O1 (some centres undefined)	none
COc1ccc(-n2c(/C=C/c3ccc(O)c(OC)c3)nc3ccccc3c2=O)cc1	H9c2 protect 88
CCOC(=O)[C@]12Cc3cc(C)ccc3[C@H]1N(CCC(=O)OC)C(=O)c1cc(OC)ccc12	none (no result: H9c2 protect)
CCCCCn1c(N)c(C(=O)NCCN2CCOCC2)c2nc3ccccc3nc21	none
COc1ccc(C(=O)OCC2CN2c2cccc([N+](=O)[O-])c2)cc1 (centres undefined)	none (no result: H9c2 protect)
COc1cccc(-n2c(/C=C/c3ccccn3)nc3ccccc3c2=O)c1	none
Nc1ccc(N=Nc2ccccc2)cc1	none
C[C@@H]1CN([C@H](C)CO)C(=O)CCCn2nncc2CO[C@@H]1CN(C)C(=O)Oc1ccccc1	none
COc1ccc(-n2c(/C=C/c3ccc(O)cc3)nc3ccccc3c2=O)cc1	H9c2 protect 53
COc1ccccc1OP(=O)(Nc1cccnc1)Oc1ccccc1OC	H9c2 protect 60
COC(=O)C1C(c2ccc(F)cc2)CC2CCC1N2C (centres undefined)	none (no result: H9c2 protect, FAS-TE inh)
COc1ccc(-n2c(/C=C/c3ccc4c(c3)OCO4)nc3ccccc3c2=O)cc1	none
CCC(C)N1C(=O)NC(=O)C2(Cc3c(ccc4ccccc34)N(C)C2)C1=O (centres undefined)	H9c2 protect 69
CCOC(=O)[C@]12Cc3cc(OC)ccc3[C@H]1N(C1CCCCC1)C(=O)c1cc(OC)ccc12	FAS-TE inh 62 (no result: H9c2 protect) | FAS-TE inh conf inactive
COc1cccc(NP(=O)(Oc2ccc(Cl)cc2)Oc2ccc(Cl)cc2)c1	none
CCn1nc(/C=C/c2ccccc2)nc2c(=O)n(C)c(=O)nc1-2	PLCg1 inh 43
C[CH2][Hg][S]c1ccccc1C(=O)O	none
O=c1c2ccccc2nc(/C=C/c2ccc(O)cc2)n1-c1ccc(O)cc1	H9c2 protect 55

Source: PubChem
